Several values for one entry are separate records, joined by “and”; a condition that tells them apart may be missing. Equal values may be shown once. The panel holds about 83,000 compounds, 20% with a hit somewhere; the sample as a whole holds those more often.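 Growth was measured after 48 h exposure to one concentration of compound in 96-well plates. Values under 10 count as active.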
What was measured:
Experiment in all cases: NCI-60 one-dose screen, 48 h (100 = growth as untreated, 0 = no growth, -100 = all killed)
Settings in all cases: 10 µM unless noted
[1] = test system: HCT-15 colon
[2] = test system: HT29 colon
[3] = test system: SNB-75 CNS
[4] = test system: SNB-19 CNS
[5] = test system: U251 CNS
[6] = test system: PC-3 prostate
[7] = test system: SK-MEL-5 melanoma
[8] = test system: UACC-62 melanoma
[9] = test system: LOX IMVI melanoma
[10] = test system: SK-MEL-2 melanoma
[11] = test system: EKVX NSCLC
[12] = test system: SN12C renal
[13] = test system: UO-31 renal
[14] = test system: TK-10 renal
[15] = test system: ACHN renal
[16] = test system: CAKI-1 renal
[17] = test system: A498 renal
[18] = test system: CCRF-CEM leukemia
[19] = test system: MOLT-4 leukemia
[20] = test system: SK-MEL-28 melanoma

Measured: growth

COc1ccc(COC=O)cc1
inactive: [1] 107% | [2] 104% | [3] 102% | [4] 114% | [5] 100% | [6] 99.9% | [7] 104% | [8] 104% | [9] 100% | [10] 108% | [11] 109% | [12] 101% | [13] 92.5% | [14] 103% | [15] 110% | [16] 102% | [17] 105% | [18] 103% | [19] 102%

O=c1[nH]nnc2cc(Cl)ccc12
inactive: [1] 93.9% and 104% | [2] 109% and 129% | [3] 87.1% and 83% | [4] 104% and 103% | [5] 97.3% and 93.8% | [6] 103% and 90.7% | [7] 100% | [8] 99.8% and 101% | [9] 101% | [20] 117% and 109% | [10] 121% and 144% | [11] 105% and 97.3% | [12] 105% and 100% | [13] 70.5% and 76.3% | [15] 97.6% and 101% | [17] 106% | [18] 114% and 103% | [19] 104% and 95.9%

CCCCNC(=O)c1ccccc1C
inactive: [1] 93.4% | [2] 102% | [3] 99% | [4] 98.2% | [5] 99.3% | [6] 88.2% | [7] 93.3% | [8] 101% | [9] 96.9% | [10] 100% | [11] 94.9% | [12] 98.5% | [13] 94.4% | [14] 97.5% | [15] 104% | [16] 96.5% | [17] 126% | [18] 99.7% | [19] 98.5%

Nc1c(Cl)cc2c(c1Br)C(=O)c1ccccc1C2=O
inactive: [1] 88.9% | [2] 100% | [3] 94.2% | [4] 88.8% | [5] 95.8% | [6] 97.7% | [7] 89.4% | [8] 77% | [9] 94.2% | [20] 113% | [10] 103% | [11] 60.2% | [12] 87.3% | [14] 108% | [15] 73% | [16] 82.3% | [17] 110% | [18] 96.2% | [19] 87.8%

CCCC(=O)Oc1ccc(CC)cc1
inactive: [1] 99.5% | [2] 108% | [3] 88.8% | [4] 109% | [5] 98.4% | [6] 101% | [7] 106% | [8] 105% | [9] 97.8% | [20] 117% | [10] 107% | [11] 99% | [12] 98.5% | [14] 97.2% | [15] 107% | [16] 96.1% | [17] 78.1% | [18] 107% | [19] 101%

COc1ccc2nccc(Cl)c2c1
inactive: [1] 109% | [2] 104% | [3] 91.1% | [4] 103% | [5] 97.6% | [6] 95.3% | [7] 102% | [8] 89.6% | [9] 97.9% | [20] 110% | [10] 97.4% | [11] 101% | [12] 98.7% | [13] 91.5% | [16] 97.3% | [17] 95.1% | [18] 109% | [19] 106%

O=c1[nH]c(=S)[nH]n1C(=S)n1[nH]c(=S)[nH]c1=O
inactive: [1] 112% | [2] 106% | [3] 92% | [4] 99.9% | [5] 93.6% | [6] 83.3% | [7] 93% | [8] 94.4% | [9] 95.6% | [20] 114% | [10] 106% | [11] 105% | [12] 101% | [14] 106% | [15] 99.3% | [16] 94.8% | [17] 109% | [18] 93.6% | [19] 112%

NC1=NC(c2ccccc2)N=C(Nc2ccccc2)N1 (configuration not stated)
inactive: [1] 102% and 98.9% | [2] 62.4% and 60.7% | [3] 53.1% and 12.8% | [4] 67% and 76% | [5] 42.8% and 44.5% | [6] 65.1% and 70.9% | [7] 69.6% and 35.6% | [8] 89% | [9] 85.8% and 83% | [20] 87.8% and 102% | [10] 100% and 84.3% | [11] 79.3% and 90.5% | [12] 98.6% and 99.1% | [14] 94% and 102% | [15] 97.9% and 84.1% | [16] 74.2% and 93.8% | [17] 96.3% and 110% | [18] 49.6% and 95.1% | [19] 65.7% and 71.4%

OCCSc1ccc(Cl)cc1
inactive: [1] 104% and 102% | [2] 104% and 88.1% | [3] 96.7% and 83% | [4] 118% and 94.6% | [5] 102% and 96.6% | [6] 101% and 81.5% | [7] 108% and 98.3% | [8] 110% and 98.1% | [9] 98.4% and 101% | [20] 121% and 93.3% | [10] 109% and 90.7% | [11] 100% and 89.4% | [12] 104% and 93% | [14] 87.7% | [15] 99.6% and 95.1% | [16] 107% and 91.1% | [17] 107% and 88.9% | [18] 119% and 96.7% | [19] 118% and 91.7%

O=C(O)/C=C/C=C/c1ccccc1
inactive: [1] 102% and 108% | [2] 100% and 103% | [3] 103% and 98.4% | [4] 97.1% and 100% | [5] 106% and 96.9% | [6] 97.4% and 101% | [7] 102% and 94.7% | [8] 96.1% and 102% | [9] 99.3% and 97.9% | [10] 104% and 115% | [11] 100% | [12] 96% and 106% | [13] 93.1% and 88.4% | [14] 97.3% and 106% | [15] 103% and 109% | [16] 98.9% and 101% | [17] 73.4% | [18] 102% and 95.1% | [19] 106% and 109%

CCN(CC)CCNC(=O)c1ccc(NCN2C(=O)NC(c3ccccc3)(c3ccccc3)C2=O)cc1
inactive: [1] 113% and 105% | [2] 108% and 112% | [3] 103% and 97.1% | [4] 109% and 105% | [5] 95.2% and 102% | [6] 97.6% and 93% | [7] 101% and 109% | [8] 104% and 97% | [9] 95.1% and 97.6% | [10] 106% and 112% | [11] 90.6% and 95.3% | [12] 107% and 105% | [13] 86.6% and 67.1% | [14] 115% and 114% | [15] 107% and 104% | [16] 90.5% and 88.1% | [18] 101% | [19] 102% and 108%

N#Cc1c(N)nc2c(c(-c3ccc(Cl)cc3)nn2-c2ccccc2)c1C#N
inactive: [1] 98.6% [100 µM] | [2] 106% [100 µM] | [3] 104% [100 µM] | [4] 99.6% [100 µM] | [5] 92.8% [100 µM] | [6] 98.6% [100 µM] | [7] 103% [100 µM] | [8] 97.9% [100 µM] | [9] 96.6% [100 µM] | [20] 114% [100 µM] | [10] 122% [100 µM] | [11] 83% [100 µM] | [12] 105% [100 µM] | [14] 128% [100 µM] | [15] 86.9% [100 µM] | [16] 108% [100 µM] | [17] 113% [100 µM] | [18] 98.9% [100 µM] | [19] 114% [100 µM]

OC(CC(c1ccccc1)c1cccc2ccccc12)(c1ccccc1)c1ccccc1 (configuration not stated)
inactive: [1] 78.9% and 68.3% | [2] 68.2% and 52.6% | [3] 103% and 74.6% | [4] 95.5% and 94.7% | [5] 90.4% and 87.7% | [6] 60.6% and 56.4% | [7] 88.3% and 95.5% | [8] 76.7% and 79.4% | [9] 80.5% and 74.8% | [20] 95.8% and 100% | [10] 77.9% and 74.5% | [11] 79.8% and 54.9% | [12] 91.3% and 84.9% | [13] 70.2% and 57.4% | [17] 73.4% and 89.7% | [18] 38.5% and 83.4% | [19] 77.3% and 52.7%
